From the supplement of paper PMC8975748 come the findings set out here.

Counter-ions that a name gives are not always drawn.

For the assay, the system named is Saccharomyces cerevisiae BY4741 SeMeCo community. In words: z-score of subpopulation abundance vs DMSO median, subpopulation auxotrophic for LU; higher = larger share of this subpopulation than in DMSO controls. The note with it: 10 µM; 24 h; SM minimal medium; subpopulation (auxotrophy): LU. The essentials:
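Four plasmids, each restoring a single auxotrophy and encoding a distinct fluorescent protein, were carried by a Saccharomyces cerevisiae BY4741 community. After overnight growth to OD600 1.0 and dilution to 0.3, 70 µl per well was grown for 24 h in minimal SM medium on 384-well plates acoustically predosed with library drugs at 10 µM final. Following paraformaldehyde fixation, automated confocal microscopy was used, with single-auxotroph fluorescent strains defining thresholds and autofluorescence correction. Subpopulation abundance was then scored as a z-score against the vehicle-well median.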
As for `CC(C)NC(=N)NC(=N)Nc1ccc(Cl)cc1` [Proguanil], the “z-score of subpopulation abundance” value is -0.48.
With `Nc1nc(O)c2ncn(CCC(CO)CO)c2n1` [Penciclovir] the figure was 0.58.
Turning to `C=CC(C)(O)CCC=C(C)C` (centres undefined) [Linalool], the “z-score of subpopulation abundance” value is 0.53.
As for `O=C(N[C@H](CO)[C@H](O)c1ccc([N+](=O)[O-])cc1)C(Cl)Cl` [Chloramphenicol], the “z-score of subpopulation abundance” value is -0.22.
With `CCCN1CCCC[C@H]1C(=O)Nc1c(C)cccc1C` [Ropivacaine] the figure was -1.21; with `Cc1onc(-c2ccccc2)c1-c1ccc(S(N)(=O)=O)cc1` [Valdecoxib], -0.06.
The result for `CN1[C@@H]2CC[C@H]1C[C@@H](OC(=O)c1c[nH]c3ccccc13)C2` [Tropisetron] reads 0.87; that for `CC[C@H]1OC(=O)[C@H](C)[C@@H](O[C@H]2C[C@@](C)(OC)[C@@H](O)[C@H](C)O2)[C@H](C)[C@@H](O[C@@H]2O[C@H](C)C[C@H](N(C)C)[C@H]2O)[C@](C)(O)C[C@@H](C)/C(=N\OCOCCOC)[C@H](C)[C@@H](O)[C@]1(C)O` [Roxithromycin], -0.28; that for `COc1ccccc1N1CCN(CCCNc2cc(=O)n(C)c(=O)n2C)CC1` [Urapidil HCl], 0.29.
With `O=C(O)c1cc(-c2ccc(F)cc2F)ccc1O` [Diflunisal] the figure was -1.6; with `C=C[C@H]1CN2CC[C@H]1C[C@H]2[C@H](O)c1ccnc2ccc(OC)cc12` [Quinine HCl Dihydrate], -0.08; with `Cc1nc(=O)c2cc(CN(C)c3ccc(C(=O)N[C@@H](CCC(=O)O)C(=O)O)s3)ccc2[nH]1` [Raltitrexed], -1.62.
`CC(C)Cc1ccc(C(C)C(=O)O)cc1` (centres undefined) [Ibuprofen Lysine]: the “z-score of subpopulation abundance” value was -4.01.
The result for `CN(C)CCc1c[nH]c2ccc(C[C@H]3COC(=O)N3)cc12` [Zolmitriptan] reads -0.9; that for `C[C@]12CC[C@@H]3c4ccc(O)cc4C[C@@H](CCCCCCCCC[S+]([O-])CCCC(F)(F)C(F)(F)F)[C@H]3[C@@H]1CC[C@@H]2O` (some centres undefined) [Fulvestrant], 0.81; that for `COc1ccc(NS(=O)(=O)c2ccc(N)cc2)nn1` [Sulfamethoxypyridazine], -0.73.
With `CNCCCN1c2ccccc2CCc2ccccc21` [Desipramine Hydrochloride] the figure was -0.28; with `Oc1ccc([C@H]2COc3cc(O)ccc3C2)cc1` [Equol], -0.26.
With `Cc1[nH]c(=O)c(C#N)cc1-c1ccncc1` [Milrinone] the figure was -0.56.
Regarding `Cc1ccc(O)c([C@H](CCN(C(C)C)C(C)C)c2ccccc2)c1` [Tolterodine tartrate], the “z-score of subpopulation abundance” value is -0.23.
The result for `CCN(CC)CCOC(=O)c1ccc(N)cc1` [Procaine] reads 0.48; that for `O=C(O)c1cc(/N=N/c2ccc(O)c(C(=O)O)c2)ccc1O` [Olsalazine Sodium], -0.37; that for `CCC(C)(Oc1ccc(C2(c3ccc(OC(C)(CC)C(=O)O)cc3)CCCCC2)cc1)C(=O)O` (centres undefined) [Clinofibrate], -0.18.
With `CN(C)[C@@H]1C(=O)C(C(N)=O)=C(O)[C@@]2(O)C(=O)C3=C(O)c4c(O)ccc(Cl)c4[C@@H](O)[C@H]3C[C@@H]12` [Demeclocycline HCl], the “z-score of subpopulation abundance” value is -0.08.
Regarding `COc1cc2c(cc1OC)C(=O)C(CC1CCN(Cc3ccccc3)CC1)C2` (centres undefined) [Donepezil], the “z-score of subpopulation abundance” value came to 0.06.
On to `CCn1cc(C(=O)O)c(=O)c2cc(F)c(N3CCNCC3)nc21` [Enoxacin], for which the “z-score of subpopulation abundance” value came to 0.6.
`NC(=O)[C@@H]1CC[C@@H]2CN1C(=O)N2OS(=O)(=O)O` [Avibactam sodium]: the “z-score of subpopulation abundance” value is 1.12.
As for `CN1[C@@H]2CC[C@H]1C[C@@H](OC(c1ccccc1)c1ccccc1)C2` [Benztropine mesylate], the “z-score of subpopulation abundance” value is -0.21.
The result for `C#C[C@]1(O)CC[C@H]2[C@@H]3CCC4=CCCC[C@@H]4[C@H]3CC[C@@]21C` [Lynestrenol] reads -0.82; that for `CC(C)(C)C(=O)OCOC(=O)[C@@H]1N2C(=O)[C@@H](/N=C/N3CCCCCC3)[C@H]2SC1(C)C` [Pivmecillinam hydrochloride], 0.57.
With `OC(c1ccccc1)(c1ccccc1)C12CC[N+](CCOCc3ccccc3)(CC1)CC2` [Umeclidinium bromide] the figure was -0.42; with `OCc1ccccc1O[C@@H]1O[C@H](CO)[C@@H](O)[C@H](O)[C@H]1O` [Salicin], -0.12.
The result for `CN(C)CCc1c[nH]c2ccc(Cn3cncn3)cc12` [Rizatriptan Benzoate] reads 0.31; that for `OCCN(CCO)c1nc(N2CCCCC2)c2nc(N(CCO)CCO)nc(N3CCCCC3)c2n1` [Dipyridamole], -7.03.
